Experimental findings from publication PMC11006913 are described below.

What all share (experiment): PBM; 200 nM protein, PBS
What all share (conditions): dsDNA, one strand shown

Assay [1] addresses T1, SIX6 (Homo sapiens, UniProt O95475 114-200, L167I).
T1 sequence: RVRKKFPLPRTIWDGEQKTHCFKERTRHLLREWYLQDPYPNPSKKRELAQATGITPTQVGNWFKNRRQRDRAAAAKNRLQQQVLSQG

The target of assay [2] is T2, SIX6 (Homo sapiens, UniProt O95475 114-200, L143V).
T2 sequence: T1 sequence with L30V, I54L

Assay [3] addresses T3, SIX6 (Homo sapiens, UniProt O95475 114-200, H141N).
T3 sequence: T1 sequence with H28N, I54L

The target of assay [4] is T4, SIX6 (Homo sapiens, UniProt O95475 114-200, T165P).
T4 sequence: T1 sequence with T52P, I54L

The target in assay [5] is T5, SIX6 (Homo sapiens, UniProt O95475 114-200, L167M).
T5 sequence: T1 sequence with I54M

For assay [6], the target named is T6, SIX6 (Homo sapiens, UniProt O95475 114-200, L143M).
T6 sequence: T1 sequence with L30M, I54L

In assay [7] the target is T7, SIX6 (Homo sapiens, UniProt O95475 114-200, L143I).
T7 sequence: T1 sequence with L30I, I54L

Assay [8] has as its target T8, SIX6 (Homo sapiens, UniProt O95475 114-200, T165G).
T8 sequence: T1 sequence with T52G, I54L

In assay [9] the target is T9, SIX6 (Homo sapiens, UniProt O95475 114-200, T139Q).
T9 sequence: T1 sequence with T26Q, I54L

Assay [10] addresses T10, SIX6 (Homo sapiens, UniProt O95475 114-200, T165A).
T10 sequence: T1 sequence with T52A, I54L

Assay [11] concerns the target T11, SIX6 (Homo sapiens, UniProt O95475 114-200, L167V).
T11 sequence: T1 sequence with I54V

The target of assay [12] is T12, SIX6 (Homo sapiens, UniProt O95475 114-200).
T12 sequence: T1 sequence with I54L

Assay [13] has as its target T13, SIX6 (Homo sapiens, UniProt O95475 114-200, T165I).
T13 sequence: T1 sequence with T52I, I54L

Residue numbers refer to the chain shown, from its start.

As to ACGGGCGG, the binding signal in [1] is 8.9 upbm affinity estimate (log intensity, higher = more binding, comparable within an allelic series); in assay [2] it was 8.8 upbm affinity estimate (log intensity, higher = more binding, comparable within an allelic series); in assay [3] it was 8.96 upbm affinity estimate (log intensity, higher = more binding, comparable within an allelic series); in assay [4], 8.88 upbm affinity estimate (log intensity, higher = more binding, comparable within an allelic series); in assay [5], 8.9 upbm affinity estimate (log intensity, higher = more binding, comparable within an allelic series); in [6], 8.96 upbm affinity estimate (log intensity, higher = more binding, comparable within an allelic series). Besides, the binding signal in [7] is 8.91 upbm affinity estimate (log intensity, higher = more binding, comparable within an allelic series); in assay [8], 9.03 upbm affinity estimate (log intensity, higher = more binding, comparable within an allelic series); in assay [9], 9.17 upbm affinity estimate (log intensity, higher = more binding, comparable within an allelic series); in [10] it was 9.02 upbm affinity estimate (log intensity, higher = more binding, comparable within an allelic series); in assay [11] it was 8.77 upbm affinity estimate (log intensity, higher = more binding, comparable within an allelic series); in [12] it was 8.94 upbm affinity estimate (log intensity, higher = more binding, comparable within an allelic series). Besides, in assay [13], the binding signal is 8.98 upbm affinity estimate (log intensity, higher = more binding, comparable within an allelic series).

Regarding GGCGCCCA, the binding signal in [1] is 8.76 upbm affinity estimate (log intensity, higher = more binding, comparable within an allelic series); in [2], 8.78 upbm affinity estimate (log intensity, higher = more binding, comparable within an allelic series); in assay [3], 8.67 upbm affinity estimate (log intensity, higher = more binding, comparable within an allelic series); in assay [4], 8.95 upbm affinity estimate (log intensity, higher = more binding, comparable within an allelic series); in assay [5] it was 8.83 upbm affinity estimate (log intensity, higher = more binding, comparable within an allelic series); in assay [6], 8.75 upbm affinity estimate (log intensity, higher = more binding, comparable within an allelic series). The binding signal is 8.8 upbm affinity estimate (log intensity, higher = more binding, comparable within an allelic series) in [7]; 8.82 upbm affinity estimate (log intensity, higher = more binding, comparable within an allelic series) in assay [8]; 8.81 upbm affinity estimate (log intensity, higher = more binding, comparable within an allelic series) in assay [9]; 8.62 upbm affinity estimate (log intensity, higher = more binding, comparable within an allelic series) in [10]; 8.78 upbm affinity estimate (log intensity, higher = more binding, comparable within an allelic series) in assay [11]; 8.71 upbm affinity estimate (log intensity, higher = more binding, comparable within an allelic series) in assay [12]. For the same sequence, the binding signal in assay [13] was 8.73 upbm affinity estimate (log intensity, higher = more binding, comparable within an allelic series).

For the sequence ACATATCA, the binding signal in assay [1] is 11.3 upbm affinity estimate (log intensity, higher = more binding, comparable within an allelic series); in [2], 10.4 upbm affinity estimate (log intensity, higher = more binding, comparable within an allelic series); in [3], 11.3 upbm affinity estimate (log intensity, higher = more binding, comparable within an allelic series); in assay [4] it was 9.99 upbm affinity estimate (log intensity, higher = more binding, comparable within an allelic series); in [5] it was 10.7 upbm affinity estimate (log intensity, higher = more binding, comparable within an allelic series); in assay [6] it was 11.1 upbm affinity estimate (log intensity, higher = more binding, comparable within an allelic series). Further, the binding signal in [7] is 10.4 upbm affinity estimate (log intensity, higher = more binding, comparable within an allelic series); in [8], 11.3 upbm affinity estimate (log intensity, higher = more binding, comparable within an allelic series); in [9], 11.3 upbm affinity estimate (log intensity, higher = more binding, comparable within an allelic series); in assay [10], 11.2 upbm affinity estimate (log intensity, higher = more binding, comparable within an allelic series); in assay [11], 11.1 upbm affinity estimate (log intensity, higher = more binding, comparable within an allelic series); in assay [12], 11.1 upbm affinity estimate (log intensity, higher = more binding, comparable within an allelic series). In assay [13], the binding signal is 11.1 upbm affinity estimate (log intensity, higher = more binding, comparable within an allelic series).

As for ATATCCTA, the binding signal was 10.8 upbm affinity estimate (log intensity, higher = more binding, comparable within an allelic series) in assay [1]; 10.2 upbm affinity estimate (log intensity, higher = more binding, comparable within an allelic series) in assay [2]; 10.8 upbm affinity estimate (log intensity, higher = more binding, comparable within an allelic series) in [3]; 9.8 upbm affinity estimate (log intensity, higher = more binding, comparable within an allelic series) in [4]; 10.6 upbm affinity estimate (log intensity, higher = more binding, comparable within an allelic series) in assay [5]; 10.7 upbm affinity estimate (log intensity, higher = more binding, comparable within an allelic series) in assay [6]. For the same sequence, the binding signal is 10.2 upbm affinity estimate (log intensity, higher = more binding, comparable within an allelic series) in assay [7]; 10.8 upbm affinity estimate (log intensity, higher = more binding, comparable within an allelic series) in [8]; 10.9 upbm affinity estimate (log intensity, higher = more binding, comparable within an allelic series) in assay [9]; 10.7 upbm affinity estimate (log intensity, higher = more binding, comparable within an allelic series) in [10]; 10.6 upbm affinity estimate (log intensity, higher = more binding, comparable within an allelic series) in assay [11]; 10.7 upbm affinity estimate (log intensity, higher = more binding, comparable within an allelic series) in assay [12]. Besides, the binding signal in assay [13] is 10.7 upbm affinity estimate (log intensity, higher = more binding, comparable within an allelic series).

As to AGTATCAT, the binding signal in [1] was 11.5 upbm affinity estimate (log intensity, higher = more binding, comparable within an allelic series); in assay [2], 10.5 upbm affinity estimate (log intensity, higher = more binding, comparable within an allelic series); in assay [3] it was 11.5 upbm affinity estimate (log intensity, higher = more binding, comparable within an allelic series); in assay [4] it was 9.89 upbm affinity estimate (log intensity, higher = more binding, comparable within an allelic series); in assay [5] it was 10.9 upbm affinity estimate (log intensity, higher = more binding, comparable within an allelic series); in assay [6] it was 11 upbm affinity estimate (log intensity, higher = more binding, comparable within an allelic series). In addition, the binding signal was 10.6 upbm affinity estimate (log intensity, higher = more binding, comparable within an allelic series) in assay [7]; 11.5 upbm affinity estimate (log intensity, higher = more binding, comparable within an allelic series) in [8]; 11.4 upbm affinity estimate (log intensity, higher = more binding, comparable within an allelic series) in assay [9]; 11.4 upbm affinity estimate (log intensity, higher = more binding, comparable within an allelic series) in assay [10]; 11.3 upbm affinity estimate (log intensity, higher = more binding, comparable within an allelic series) in assay [11]; 11.2 upbm affinity estimate (log intensity, higher = more binding, comparable within an allelic series) in assay [12]. In assay [13], the binding signal is 11.2 upbm affinity estimate (log intensity, higher = more binding, comparable within an allelic series).

As to GCCGCCCC, the binding signal in [1] was 9.02 upbm affinity estimate (log intensity, higher = more binding, comparable within an allelic series); in assay [2] it was 9.06 upbm affinity estimate (log intensity, higher = more binding, comparable within an allelic series); in assay [3] it was 8.99 upbm affinity estimate (log intensity, higher = more binding, comparable within an allelic series); in [4], 9.17 upbm affinity estimate (log intensity, higher = more binding, comparable within an allelic series); in assay [5] it was 9.05 upbm affinity estimate (log intensity, higher = more binding, comparable within an allelic series); in assay [6] it was 9.03 upbm affinity estimate (log intensity, higher = more binding, comparable within an allelic series). Further, the binding signal in [7] was 8.92 upbm affinity estimate (log intensity, higher = more binding, comparable within an allelic series); in assay [8] it was 9.03 upbm affinity estimate (log intensity, higher = more binding, comparable within an allelic series); in assay [9] it was 8.98 upbm affinity estimate (log intensity, higher = more binding, comparable within an allelic series); in assay [10], 9.08 upbm affinity estimate (log intensity, higher = more binding, comparable within an allelic series); in assay [11], 8.99 upbm affinity estimate (log intensity, higher = more binding, comparable within an allelic series); in [12], 8.93 upbm affinity estimate (log intensity, higher = more binding, comparable within an allelic series). In assay [13], the binding signal is 9.05 upbm affinity estimate (log intensity, higher = more binding, comparable within an allelic series).
